Some test systems named below: NCI-H23 lung; NCI-H226 lung; NCI-H322M lung; HOP-62 NSCLC; NCI-H460 lung; HOP-92 NSCLC; A549/ATCC NSCLC; 786-0 renal; DU-145 prostate; K-562 leukemia; MALME-3M melanoma; MDA-MB-231 breast; RXF 393 renal; SF-268 CNS; SF-295 CNS; SF-539 CNS; UACC-257 melanoma; M14 melanoma; COLO 205 colon.
What all share (test): NCI-60 one-dose screen, 48 h (100 = growth as untreated, 0 = no growth, -100 = all killed)
What all share (conditions): 10 µM unless noted

The results in this text go back to PubChem BioAssay (NCI).

Compounds without any hit were thinned out: in the full panel of roughly 83,000, 20% have a hit.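 The test compound was applied at a single concentration to cells in 96-well plates for 48 hours, and percent growth was recorded.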 A number with no mark means an inactive call. Active and inactive are the calls of the source. Rule for the calls: active = growth percent below 10; inactive = the rest.

As for `C[C@H](C(=O)N[C@@H](Cc1ccc(-c2ccccc2)cc1)C(=O)NC1CC(C)(C)N(C)C(C)(C)C1)c1ccc(-c2ccccc2)c(F)c1`, the growth is -71% (active) in the assay on NCI-H23 lung; -49.1% (active) in the assay with NCI-H226 lung; -62.3% (active) in the assay on NCI-H322M lung; -73.5% (active) in the assay with HOP-62 NSCLC; -75.8% (active) with NCI-H460 lung; -75.5% (active) with HOP-92 NSCLC. Moreover, the growth with A549/ATCC NSCLC is -79.1% (active); in the assay on 786-0 renal, -91.3% (active); in the assay on DU-145 prostate, -83.1% (active); in the assay with K-562 leukemia it was -56.9% (active); with MALME-3M melanoma, -71.5% (active); in the assay with MDA-MB-231 breast it was -68.5% (active). The growth in the assay with RXF 393 renal was -73.2% (active); in the assay on SF-268 CNS it was -70.9% (active); in the assay on SF-295 CNS, -66% (active); in the assay on SF-539 CNS, -79.5% (active); in the assay with UACC-257 melanoma, -66.2% (active); in the assay on M14 melanoma, -82.6% (active).

Take `O=C(NC1CCS(=O)(=O)C1)c1ccc(C(=O)c2ccccc2)cc1` (centres undefined): the growth is 98.9% with NCI-H23 lung; 94.5% in the assay with NCI-H226 lung; 128% in the assay with NCI-H322M lung; 101% in the assay on HOP-62 NSCLC; 104% with NCI-H460 lung; 101% in the assay on HOP-92 NSCLC. Also, the growth in the assay on 786-0 renal is 101%; in the assay on COLO 205 colon, 102%; in the assay on DU-145 prostate, 128%; with K-562 leukemia, 108%; in the assay with MALME-3M melanoma, 108%; in the assay on MDA-MB-231 breast it was 124%. Further, the growth in the assay with SF-268 CNS was 118%; in the assay with SF-295 CNS it was 99.6%; in the assay with SF-539 CNS, 103%; with UACC-257 melanoma, 82.7%; in the assay on M14 melanoma it was 98.6%.

On to `CCCCCN(CCCCC)CCCNc1c2c(nc3ccc(Cl)cc13)CCCC2`, for which the growth is 30.7% with NCI-H23 lung; 50.8% in the assay on NCI-H226 lung; 73.8% in the assay with NCI-H322M lung; 44.3% with HOP-62 NSCLC; 34% in the assay with NCI-H460 lung; -6.23% (active) in the assay with HOP-92 NSCLC. The growth in the assay with A549/ATCC NSCLC is 31.8%; with COLO 205 colon it was -11% (active); in the assay on DU-145 prostate, 66.6%; in the assay on K-562 leukemia, 14.2%; with MALME-3M melanoma, 35.5%; with MDA-MB-231 breast it was 18.5%. Moreover, the growth is 57.1% with RXF 393 renal; 76.1% with SF-268 CNS; 37.8% with SF-295 CNS; 47% in the assay on SF-539 CNS; 13.2% in the assay with UACC-257 melanoma.

On to `CSc1nc2nc3c(nc2c(=O)n1C)C(=O)c1ccccc1C3=O`, for which the growth was -26.4% (active) in the assay on NCI-H23 lung; -55.6% (active) in the assay on NCI-H226 lung; -89.8% (active) in the assay with NCI-H322M lung; -97.9% (active) in the assay with HOP-62 NSCLC; -62% (active) with NCI-H460 lung; -40% (active) in the assay with HOP-92 NSCLC. The growth is -67.3% (active) with A549/ATCC NSCLC; -50.5% (active) in the assay on 786-0 renal; -89.7% (active) with DU-145 prostate; -93% (active) in the assay with MALME-3M melanoma; -4.27% (active) in the assay on MDA-MB-231 breast; -79.3% (active) in the assay with RXF 393 renal. Besides, the growth with SF-268 CNS is -17.9% (active); in the assay with SF-295 CNS it was -93.4% (active); with SF-539 CNS it was -99.8% (active); in the assay with M14 melanoma, -84.6% (active).

For `COc1cccc2c1C(=O)c1c(O)c3c(c(O)c1C2=O)C[C@@](O)(C(C)=O)C[C@@H]3O[C@H]1C[C@H](N)[C@H](O)[C@H](C)O1`, the growth with NCI-H23 lung is -67.3% (active); with NCI-H226 lung, -33.1% (active); in the assay on NCI-H322M lung it was -19.9% (active); with HOP-62 NSCLC, -50.2% (active); with NCI-H460 lung it was -3.01% (active); in the assay on HOP-92 NSCLC it was -28% (active). The growth in the assay on 786-0 renal is -9.97% (active); in the assay on COLO 205 colon, -85.8% (active); in the assay with DU-145 prostate, 1.62% (active); with K-562 leukemia, -4.44% (active); in the assay on MALME-3M melanoma it was -70.7% (active); with MDA-MB-231 breast it was -14.6% (active). Moreover, the growth is -65.1% (active) in the assay on RXF 393 renal; -43.8% (active) in the assay on SF-268 CNS; -30.8% (active) with SF-295 CNS; -43.1% (active) in the assay on SF-539 CNS; -47.3% (active) in the assay with UACC-257 melanoma; -86.5% (active) in the assay with M14 melanoma.

As to `O=C(c1ccc(Cl)cc1)c1ccc(Cl)cc1`, the growth is 104% with NCI-H23 lung; 100% with NCI-H226 lung; 115% in the assay with NCI-H322M lung; 98.8% with HOP-62 NSCLC; 107% with NCI-H460 lung; 101% with HOP-92 NSCLC. Moreover, the growth with 786-0 renal was 114%; in the assay on COLO 205 colon it was 117%; with DU-145 prostate, 108%; in the assay on K-562 leukemia, 98.2%; with MALME-3M melanoma, 129%; in the assay on MDA-MB-231 breast, 124%. The growth in the assay with RXF 393 renal is 103%; in the assay on SF-268 CNS, 104%; in the assay on SF-295 CNS, 102%; in the assay on SF-539 CNS, 107%; in the assay on M14 melanoma, 114%.

Take `CCOC(=O)c1cnc2c(C)cc(C)cc2c1NCCCN(C)C`: the growth was 35.2% in the assay on NCI-H23 lung; 36.1% in the assay with NCI-H226 lung; 20.9% in the assay with NCI-H322M lung; 21.4% in the assay on HOP-62 NSCLC; 10.1% with NCI-H460 lung; 4.88% (active) in the assay on HOP-92 NSCLC. The growth with A549/ATCC NSCLC was 1.69% (active); in the assay with 786-0 renal it was 29.2%; in the assay with DU-145 prostate, 35.4%; in the assay with K-562 leukemia, 8.6% (active); in the assay on MALME-3M melanoma, 51%; with MDA-MB-231 breast, 35.7%. Further, the growth with SF-268 CNS is 35.7%; in the assay with SF-295 CNS it was 29.9%; in the assay with SF-539 CNS, 28.9%; in the assay with M14 melanoma, 34.2%.

As to `O=CN1N=C(c2ccc(Nc3ccnc4cc(Cl)ccc34)cc2)CC1c1ccc(Cl)cc1` (centres undefined), the growth was 39.2% in the assay with NCI-H23 lung; 52.6% in the assay on NCI-H226 lung; 44.1% in the assay on NCI-H322M lung; 33.8% in the assay with HOP-62 NSCLC; 6.99% (active) with NCI-H460 lung; 49.5% in the assay on HOP-92 NSCLC. Moreover, the growth in the assay with 786-0 renal is 27.9%; in the assay with COLO 205 colon, 12.1%; in the assay with DU-145 prostate it was 10%; with K-562 leukemia it was 9.53% (active); with MALME-3M melanoma, 34.5%; in the assay with MDA-MB-231 breast, 31.2%. In addition, the growth was 17.5% with RXF 393 renal; 34.9% in the assay with SF-268 CNS; -1.08% (active) with SF-295 CNS; -0.113% (active) in the assay on SF-539 CNS; 77.7% in the assay with UACC-257 melanoma; 39.3% with M14 melanoma.

As for `COC(=O)C1(NC(=O)CNC(=O)OCc2ccccc2)CCCC1`, the growth is 106% with NCI-H23 lung; 99.1% with NCI-H226 lung; 113% in the assay on NCI-H322M lung; 111% with HOP-62 NSCLC; 111% with NCI-H460 lung; 85.2% with HOP-92 NSCLC. In addition, the growth in the assay with A549/ATCC NSCLC is 95.3%; in the assay on 786-0 renal, 95.3%; in the assay on DU-145 prostate it was 114%; with K-562 leukemia, 98.7%; with MDA-MB-231 breast it was 95.8%; with RXF 393 renal it was 105%. The growth in the assay on SF-268 CNS was 114%; in the assay on SF-295 CNS it was 117%; in the assay on SF-539 CNS it was 99.4%; with UACC-257 melanoma, 106%; with M14 melanoma, 105%.
